# According to paper PMC8384837, “Expanding the binding specificity for RNA recognition by a PUF domain”:
# Experiments:
# Test in all cases: yeast three-hybrid, YBZ-1, SC-Leu-His + 0.5 mM 3-AT, 4 days
# Settings in all cases: tags: N-Gal4 AD-HA kept; label: inside an RPR1-promoter hybrid RNA with tandem MS2 sites; ssRNA
# PUM1 PUF domain R4-PWT = PUM1 PUF domain R4-PWT (Homo sapiens, UniProt Q14671 828-1176, N971P;H972W;Q975T)
# How it was run: (§1)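 The interaction score is the log change in variant frequency from input to selection. Scores were computed in log2 with a pseudocount of 1 for absent variants, using Illumina sequencing of PCR-amplified repeat regions. The input came from four days on SC-Leu and the selection from four days on SC-Leu-His + 0.5 mM 3-AT. The cells were strain YBZ-1 (LexA–MS2 coat fusion, HIS3 reporter) co-expressing Pumilio-1 PUF domain libraries and matching RNA elements from a centromeric plasmid.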
# PUM1 PUF domain R4-SMV = PUM1 PUF domain R4-SMV (Homo sapiens, UniProt Q14671 828-1176, N971S;H972M;Q975V)
# How it was run: as §1
# PUM1 PUF domain R8-KKF = PUM1 PUF domain R8-KKF (Homo sapiens, UniProt Q14671 828-1176, N1122K;Y1123K;Q1126F)
# How it was run: as §1
# PUM1 PUF domain R8-CHR = PUM1 PUF domain R8-CHR (Homo sapiens, UniProt Q14671 828-1176, N1122C;Y1123H;Q1126R)
# How it was run: as §1
# PUM1 PUF domain R3-ARL = PUM1 PUF domain R3-ARL (Homo sapiens, UniProt Q14671 828-1176, C935A;Q939L)
# How it was run: as §1
# PUM1 PUF domain R3-GNE = PUM1 PUF domain R3-GNE (Homo sapiens, UniProt Q14671 828-1176, C935G;R936N;Q939E)
# How it was run: as §1
# PUM1 PUF domain R3-IYS = PUM1 PUF domain R3-IYS (Homo sapiens, UniProt Q14671 828-1176, C935I;R936Y;Q939S)
# How it was run: as §1
# PUM1 PUF domain R6-IFL = target: T1, PUM1 PUF domain R6-IFL (Homo sapiens, UniProt Q14671 828-1176, N1043I;Y1044F;Q1047L)
# T1 sequence: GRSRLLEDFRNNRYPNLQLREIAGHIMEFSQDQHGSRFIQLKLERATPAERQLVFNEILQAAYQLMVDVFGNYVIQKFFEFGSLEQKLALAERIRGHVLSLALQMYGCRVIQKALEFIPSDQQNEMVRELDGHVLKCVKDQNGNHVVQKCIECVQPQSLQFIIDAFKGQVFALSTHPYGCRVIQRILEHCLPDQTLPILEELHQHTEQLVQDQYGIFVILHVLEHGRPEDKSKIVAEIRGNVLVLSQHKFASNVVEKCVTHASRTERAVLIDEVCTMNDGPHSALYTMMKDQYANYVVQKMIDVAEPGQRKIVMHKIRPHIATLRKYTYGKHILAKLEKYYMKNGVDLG
# How it was run: as §1
# PUM1 PUF domain R7-IMR = PUM1 PUF domain R7-IMR (Homo sapiens, UniProt Q14671 828-1176, S1079I;N1080M;E1083R)
# How it was run: as §1
# PUM1 PUF domain R7-RRY = PUM1 PUF domain R7-RRY (Homo sapiens, UniProt Q14671 828-1176, S1079R;N1080R;E1083Y)
# How it was run: as §1
# PUM1 PUF domain R5-FRQ = PUM1 PUF domain R5-FRQ (Homo sapiens, UniProt Q14671 828-1176, C1007F)
# How it was run: as §1
# Chain of PUM1 PUF domain R4-SMV (Q14671 828-1176 N971S/H972M/Q975V): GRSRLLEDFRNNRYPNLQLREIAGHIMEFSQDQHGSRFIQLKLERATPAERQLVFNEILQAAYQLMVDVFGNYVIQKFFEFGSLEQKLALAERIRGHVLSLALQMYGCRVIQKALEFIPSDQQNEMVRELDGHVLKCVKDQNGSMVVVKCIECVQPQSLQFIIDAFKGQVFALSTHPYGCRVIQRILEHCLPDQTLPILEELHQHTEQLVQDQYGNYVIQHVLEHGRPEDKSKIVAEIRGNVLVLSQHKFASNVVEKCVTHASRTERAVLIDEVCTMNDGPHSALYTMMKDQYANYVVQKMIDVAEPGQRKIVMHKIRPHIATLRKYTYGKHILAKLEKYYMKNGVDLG
sequence,measurement,setting,value
GGCUAGAACUAGUGGAUCCCCCGGCGCCCGGCGGCUCGAGCCCGGGUAAGUGUACAUAGUCUGCAUGCCGCCGGGCGCCAUGCCUGCAGGUCGACUCUAGAAAACAUG,binding signal,PUM1 PUF domain R4-PWT,5.24 log2 enrichment (interaction score)
same,binding signal,PUM1 PUF domain R4-SMV,0.58 log2 enrichment (interaction score)
GGCUAGAACUAGUGGAUCCCCCGGCGCCCGGCGGCUCGAGCCCGGGUAAGCGUAAAUAGUCUGCAUGCCGCCGGGCGCCAUGCCUGCAGGUCGACUCUAGAAAACAUG,binding signal,PUM1 PUF domain R8-KKF,3 log2 enrichment (interaction score)
same,binding signal,PUM1 PUF domain R8-CHR,4.19 log2 enrichment (interaction score)
GGCUAGAACUAGUGGAUCCCCCGGCGCCCGGCGGCUCGAGCCCGGGUAAGUGUAAUUAGUCUGCAUGCCGCCGGGCGCCAUGCCUGCAGGUCGACUCUAGAAAACAUG,binding signal,PUM1 PUF domain R3-ARL,1.22 log2 enrichment (interaction score)
GGCUAGAACUAGUGGAUCCCCCGGCGCCCGGCGGCUCGAGCCCGGGUAAGUGUAAGUAGUCUGCAUGCCGCCGGGCGCCAUGCCUGCAGGUCGACUCUAGAAAACAUG,binding signal,PUM1 PUF domain R3-GNE,2.22 log2 enrichment (interaction score)
same,binding signal,PUM1 PUF domain R3-IYS,4.72 log2 enrichment (interaction score)
GGCUAGAACUAGUGGAUCCCCCGGCGCCCGGCGGCUCGAGCCCGGGUAAGUGAAAAUAGUCUGCAUGCCGCCGGGCGCCAUGCCUGCAGGUCGACUCUAGAAAACAUG,binding signal,PUM1 PUF domain R6-IFL,7.28 log2 enrichment (interaction score)
GGCUAGAACUAGUGGAUCCCCCGGCGCCCGGCGGCUCGAGCCCGGGUAAGUUUAAAUAGUCUGCAUGCCGCCGGGCGCCAUGCCUGCAGGUCGACUCUAGAAAACAUG,binding signal,PUM1 PUF domain R7-IMR,2.21 log2 enrichment (interaction score)
same,binding signal,PUM1 PUF domain R7-RRY,3.87 log2 enrichment (interaction score)
GGCUAGAACUAGUGGAUCCCCCGGCGCCCGGCGGCUCGAGCCCGGGUAAGUCUAAAUAGUCUGCAUGCCGCCGGGCGCCAUGCCUGCAGGUCGACUCUAGAAAACAUG,binding signal,PUM1 PUF domain R7-RRY,3.51 log2 enrichment (interaction score)
GGCUAGAACUAGUGGAUCCCCCGGCGCCCGGCGGCUCGAGCCCGGGUAAGUGUCAAUAGUCUGCAUGCCGCCGGGCGCCAUGCCUGCAGGUCGACUCUAGAAAACAUG,binding signal,PUM1 PUF domain R5-FRQ,2.71 log2 enrichment (interaction score)
